Experimental data: PubChem BioAssay (NCATS)
Records with an inconclusive call do not appear. The source made the active and inactive calls. Calls come from the whole dose curve; as a rule, active = well fitted curve in the direction sought with a large enough effect; inconclusive = small, poorly fitted or top-dose-only effect, or another doubt; inactive = no such curve, though single readings can be large; an effect the other way counts as inactive or inconclusive.

Experiments:
[1] = NS1 protein of Zika virus - qHTS assay to identify small molecule inhibitors in human HEK 293 cells (AID 1347053);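 note: series mostly up to about 46 µM; plate controls were infected untreated cells for no effect and uninfected cells for full effect; nearly all actives have a fitted effect of over 55% in size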
Procedure, shortened: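 Read-out is a two-antibody TR-FRET for ZIKV NS1, normalized between uninfected cells and infected cells. Compound added 1 h before MR766 infection at MOI 0.5; human HEK 293 cells incubated 24 h, 37 C.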

[2] = qHTS of pediatric cancer cell lines to identify multiple opportunities for drug repurposing: Primary screen for TC32 cells (AID 1347089); note: % is set by controls: 0 for no effect and ±100 for the full control effect; nearly all actives have a fitted effect of over 60% in size
Procedure, shortened: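 Measured quantity: luminescence from CellTiter-Glo, reflecting metabolically active TC32 cells following 48 h of compound. Curves came straight from multi-point titrations, with 8 or 11 points in primary and 11 in confirmatory screening.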

[3] = qHTS of pediatric cancer cell lines to identify multiple opportunities for drug repurposing: Primary screen for DAOY cells (AID 1347090);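 note: series mostly up to about 46 µM; plate controls were DMSO for no effect and bortezomib for full effect; nearly all actives have a fitted effect of over 55% in size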
Procedure, shortened: (§1)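 Cell viability, CellTiter-Glo luminescence; 500-1,000 cells/well, 8- or 11-point titration, 48 h compound exposure at 37 degrees C, 5% CO2. Controls: DMSO neutral, bortezomib 2.3 µM final as positive.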

[4] = qHTS of pediatric cancer cell lines to identify multiple opportunities for drug repurposing: Primary screen for SJ-GBM2 cells (AID 1347091);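 note: plate controls were DMSO neutral control for no effect and bortezomib for full effect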
Procedure, shortened: as §1

[5] = qHTS of pediatric cancer cell lines to identify multiple opportunities for drug repurposing: Primary screen for SK-N-MC cells (AID 1347093);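 note: series mostly up to about 46 µM; plate controls were DMSO neutral control for no effect and bortezomib for full effect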
Procedure, shortened: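 Metabolically active cells were quantified by ATP-dependent luminescence (CellTiter-Glo, 15 min at room temperature) following 48 h treatment. Cells had been plated at 500-1,000 per well and settled for 5 h beforehand.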

[6] = qHTS of pediatric cancer cell lines to identify multiple opportunities for drug repurposing: Primary screen for BT-37 cells (AID 1347094);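 note: series mostly up to about 57 µM; plate controls were DMSO for no effect and bortezomib for full effect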
Procedure, shortened: (§2)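 Luminescence from CellTiter-Glo served as readout of metabolically active cells after 48 h compound exposure. Titrations: MIPE 11-point, from 0.78 nM; NPC 8-point, from 0.59 nM (final). Concentration-response curves came straight from the primary screen.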

[7] = qHTS of pediatric cancer cell lines to identify multiple opportunities for drug repurposing: Primary screen for NB-EBc1 cells (AID 1347095);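 note: plate controls were DMSO neutral control for no effect and bortezomib for full effect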
Procedure, shortened: as §2

[8] = qHTS of pediatric cancer cell lines to identify multiple opportunities for drug repurposing: Primary screen for U-2 OS cells (AID 1347096);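 note: plate controls were DMSO wells for no effect and bortezomib positive control wells for full effect; nearly all actives have a fitted effect of over 50% in size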
Procedure, shortened: (§3)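 Cells (500-1,000/well) rested 5 h, then received compounds for 48 h; metabolically active cells were measured by CellTiter-Glo luminescence. Final concentrations spanned up to 46 µM (MIPE, 11-point) or 0.59 nM-46 µM (NPC, 8-point) in primary screens, 11-point in follow-ups.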

[9] = qHTS of pediatric cancer cell lines to identify multiple opportunities for drug repurposing: Primary screen for Saos-2 cells (AID 1347097); note: % is set by controls: 0 for no effect and ±100 for the full control effect; nearly all actives have a fitted effect of over 40% in size
Procedure, shortened: as §2

[10] = qHTS of pediatric cancer cell lines to identify multiple opportunities for drug repurposing: Primary screen for SK-N-SH cells (AID 1347098); note: % is set by controls: 0 for no effect and ±100 for the full control effect; nearly all actives have a fitted effect of over 65% in size
Procedure, shortened: as §3

[11] = qHTS of pediatric cancer cell lines to identify multiple opportunities for drug repurposing: Primary screen for NB1643 cells (AID 1347099);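 note: plate controls were DMSO neutral control for no effect and bortezomib positive control for full effect; nearly all actives have a fitted effect of over 50% in size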
Procedure, shortened: as §2

[12] = qHTS of pediatric cancer cell lines to identify multiple opportunities for drug repurposing: Primary screen for LAN-5 cells (AID 1347100);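 note: plate controls were DMSO neutral control for no effect and bortezomib positive control for full effect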
Procedure, shortened: as §3

[13] = qHTS of pediatric cancer cell lines to identify multiple opportunities for drug repurposing: Primary screen for BT-12 cells (AID 1347101);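 note: plate controls were DMSO for no effect and bortezomib positive control for full effect; nearly all actives have a fitted effect of over 25% in size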
Procedure, shortened: as §3

[14] = qHTS of pediatric cancer cell lines to identify multiple opportunities for drug repurposing: Primary screen for Rh18 cells (AID 1347102); note: % is set by controls: 0 for no effect and ±100 for the full control effect; nearly all actives have a fitted effect of over 65% in size
Procedure, shortened: as §3

[15] = qHTS of pediatric cancer cell lines to identify multiple opportunities for drug repurposing: Primary screen for OHS-50 cells (AID 1347103);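 note: plate controls were DMSO neutral control for no effect and bortezomib positive control for full effect; nearly all actives have a fitted effect of over 40% in size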
Procedure, shortened: as §3

[16] = qHTS of pediatric cancer cell lines to identify multiple opportunities for drug repurposing: Primary screen for RD cells (AID 1347104);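 note: plate controls were DMSO for no effect and bortezomib for full effect; nearly all actives have a fitted effect of over 55% in size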
Procedure, shortened: as §2

[17] = qHTS of pediatric cancer cell lines to identify multiple opportunities for drug repurposing: Primary screen for MG 63 (6-TG R) cells (AID 1347105); note: % is set by controls: 0 for no effect and ±100 for the full control effect; nearly all actives have a fitted effect of over 50% in size
Procedure, shortened: as §2

[18] = qHTS of pediatric cancer cell lines to identify multiple opportunities for drug repurposing: Primary screen for control Hh wild type fibroblast cells (AID 1347106);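 note: series mostly up to about 46 µM; % is set by controls: 0 for no effect and ±100 for the full control effect; a drop in luminescence marks cytotoxicity and a rise apparent proliferation; nearly all actives have a fitted effect of over 55% in size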
Procedure, shortened: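 Cells (500-1,000/well) in growth media were settled 5 h at 37 degrees C, then given compounds for 48 h. Viability was read as CellTiter-Glo luminescence. Primary runs used MIPE at 11 points (0.78 nM-46 µM) and NPC at 8 points (0.59 nM-46 µM); follow-ups used 11 points.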

[19] = qHTS of pediatric cancer cell lines to identify multiple opportunities for drug repurposing: Primary screen for Rh30 cells (AID 1347107); note: series mostly up to about 46 µM; % is set by controls: 0 for no effect and ±100 for the full control effect; nearly all actives have a fitted effect of over 75% in size
Procedure, shortened: as §3

[20] = qHTS of pediatric cancer cell lines to identify multiple opportunities for drug repurposing: Primary screen for A673 cells (AID 1347092); note: % is set by controls: 0 for no effect and ±100 for the full control effect; nearly all actives have a fitted effect of over 45% in size
Procedure, shortened: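 Cells are plated, rested 5 h, dosed by pintool, incubated 48 h, then lysed with CellTiter-Glo and read by luminescence. DMSO is the neutral control; bortezomib at 2.3 uM final is the positive control.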

NC(N)=NS(=O)(=O)c1ccc(N)cc1
inactive: outcome [1] | outcome [2] | outcome [3] | outcome [4] | Potency [5] | outcome [6] | outcome [7] | outcome [8] | outcome [9] | outcome [10] | Potency [11] | outcome [12] | outcome [13] | outcome [14] | outcome [15] | outcome [16] | outcome [17] | outcome [18] | outcome [19]

O=C(O)Cc1cn(-c2ccccc2)nc1-c1ccc(Cl)cc1
inactive: outcome [1] | outcome [2] | outcome [3] | outcome [4] | outcome [20] | outcome [6] | outcome [7] | outcome [9] | outcome [12] | outcome [13] | outcome [14] | outcome [16] | outcome [17] | outcome [18] | outcome [19]

O=C(O)Cc1ccc(CCNS(=O)(=O)c2ccc(Cl)cc2)cc1
inactive: outcome [1] | outcome [2] | outcome [3] | outcome [4] | outcome [20] | outcome [6] | outcome [7] | outcome [8] | outcome [10] | outcome [12] | outcome [13] | outcome [14] | outcome [15] | outcome [16] | outcome [17] | outcome [18] | outcome [19]

NC(=O)c1ccc([N+](=O)[O-])cc1Cl
inactive: outcome [1] | outcome [2] | outcome [3] | outcome [4] | outcome [20] | outcome [6] | outcome [7] | outcome [8] | outcome [9] | outcome [10] | Potency [11] | outcome [12] | outcome [13] | outcome [14] | outcome [15] | outcome [16] | outcome [17] | outcome [18] | outcome [19]

NC(=O)NS(=O)(=O)c1ccc(N)cc1
inactive: outcome [1] | outcome [2] | outcome [3] | outcome [4] | outcome [20] | Potency [5] | outcome [8] | outcome [9] | outcome [10] | outcome [12] | outcome [13] | outcome [14] | outcome [15] | outcome [16] | outcome [18] | outcome [19]

CCN(CC)CC1CCCCN1CC(=O)N1c2ccccc2C(=O)Nc2cccnc21 (centres undefined)
inactive: outcome [1] | outcome [2] | outcome [3] | outcome [4] | outcome [20] | Potency [5] | outcome [7] | outcome [8] | outcome [10] | Potency [11] | outcome [12] | outcome [13] | outcome [14] | outcome [16] | outcome [18] | outcome [19]

CC(=O)Nc1ccccc1
inactive: outcome [1] | outcome [2] | outcome [3] | outcome [4] | outcome [20] | Potency [5] | outcome [7] | outcome [8] | outcome [9] | outcome [10] | Potency [11] | outcome [12] | outcome [13] | outcome [14] | outcome [15] | outcome [16] | outcome [18] | outcome [19]

O=c1[nH]c(=O)n([C@H]2C[C@H](O)[C@@H](CO)O2)cc1I
inactive: outcome [1] | outcome [2] | outcome [3] | outcome [4] | outcome [20] | Potency [5] | outcome [7] | outcome [8] | outcome [10] | Potency [11] | outcome [12] | outcome [13] | outcome [14] | outcome [16] | outcome [17] | outcome [18] | outcome [19]

O=C(O)c1ccc[n+]([O-])c1
inactive: outcome [1] | outcome [2] | outcome [3] | outcome [4] | outcome [20] | Potency [5] | outcome [9] | outcome [10] | outcome [12] | outcome [13] | outcome [14] | outcome [15] | outcome [16] | outcome [17] | outcome [18] | outcome [19]

CC(=O)Nc1ccc(OCCOCCOc2ccc(NC(C)=O)cc2)cc1
inactive: outcome [1] | outcome [2] | outcome [3] | outcome [4] | outcome [20] | Potency [5] | outcome [8] | outcome [9] | outcome [10] | outcome [12] | outcome [13] | outcome [14] | outcome [15] | outcome [16] | outcome [18] | outcome [19]

O=C(Cn1ccnc1[N+](=O)[O-])NCc1ccccc1
inactive: outcome [1] | outcome [2] | outcome [3] | outcome [4] | outcome [20] | Potency [5] | outcome [7] | outcome [8] | outcome [9] | outcome [10] | outcome [12] | outcome [13] | outcome [14] | outcome [15] | outcome [16] | outcome [17] | outcome [18] | outcome [19]

CC(=O)N(CC(O)CN(C(C)=O)c1c(I)c(C(=O)NCC(O)CO)c(I)c(C(=O)NCC(O)CO)c1I)c1c(I)c(C(=O)NCC(O)CO)c(I)c(C(=O)NCC(O)CO)c1I (centres undefined)
inactive: outcome [1] | outcome [2] | outcome [3] | outcome [4] | outcome [20] | Potency [5] | outcome [7] | outcome [8] | outcome [9] | outcome [10] | Potency [11] | outcome [12] | outcome [13] | outcome [14] | outcome [15] | outcome [16] | outcome [17] | outcome [18] | outcome [19]

COc1ccc(-c2cc(=O)c3c(O)cc(O[C@@H]4O[C@H](CO[C@@H]5O[C@@H](C)[C@H](O)[C@@H](O)[C@H]5O)[C@@H](O)[C@H](O)[C@H]4O)cc3o2)cc1O
inactive: outcome [1] | outcome [2] | outcome [3] | outcome [4] | outcome [20] | Potency [5] | outcome [8] | outcome [9] | outcome [10] | Potency [11] | outcome [12] | outcome [13] | outcome [14] | outcome [15] | outcome [16] | outcome [17] | outcome [19]

CCCCOC(=O)c1ccc(N)cc1
inactive: outcome [1] | outcome [2] | outcome [3] | outcome [4] | outcome [20] | Potency [5] | outcome [9] | outcome [10] | Potency [11] | outcome [12] | outcome [13] | outcome [14] | outcome [17] | outcome [18] | outcome [19]

NC(N)=NCCN1CCCCCCC1
inactive: activity change, negative = inhibition [1] -1.99% [at 0.593 µM] | activity change, negative = cytotoxic [2] 19.1% [at 0.594 µM] | activity change, negative = cytotoxic [3] 7.11% [at 0.597 µM] | activity change, negative = cytotoxic [4] 15.5% [at 0.597 µM] | activity change, negative = cytotoxic [20] 2.24% [at 0.597 µM] | activity change, negative = cytotoxic [5] -13.5% [at 0.597 µM] | activity change, negative = cytotoxic [7] 19.5% [at 0.597 µM] | activity change, negative = cytotoxic [8] 9.69% [at 0.597 µM] | activity change, negative = cytotoxic [9] 2.27% [at 0.597 µM] | activity change, negative = cytotoxic [10] -2% [at 0.741 µM] | activity change, negative = cytotoxic [11] 6.64% [at 0.597 µM] | activity change, negative = cytotoxic [12] 4.87% [at 0.597 µM] | activity change, negative = cytotoxic [13] 7.77% [at 0.745 µM] | activity change, negative = cytotoxic [14] 6.63% [at 0.597 µM] | activity change, negative = cytotoxic [15] 7.69% [at 0.73 µM] | activity change, negative = cytotoxic [16] 3.85% [at 0.597 µM] | activity change, negative = cytotoxic [17] 7.08% [at 0.597 µM] | activity change, negative = cytotoxic [18] 3.36% [at 0.597 µM] | activity change, negative = cytotoxic [19] 25.1% [at 0.597 µM]

CC(C)NC[C@@H](O)COc1ccc(CC(N)=O)cc1
inactive: outcome [1] | outcome [2] | outcome [3] | outcome [4] | outcome [20] | Potency [5] | outcome [8] | outcome [9] | outcome [10] | Potency [11] | outcome [12] | outcome [13] | outcome [14] | outcome [15] | outcome [16] | outcome [17] | outcome [19]
